The source made the active and inactive calls. The call rests on the fitted dose curve; in most records, active means well fitted activation curve with a large enough effect; inconclusive means small, poorly fitted or top-dose-only effect; inactive means flat fitted curve, though single readings scatter.
Experiment: Confirmation and Secondary Assay for Modulators of Hemoglobin Beta Chain Splicing at IVS2 705 locus (AID 930); further: % of control where 0% means no effect
Conditions: HeLa EGFP-705 splicing reporter, GFP fluorescence, 48 h; series mostly up to 46.1 µM; activation: at the top concentration
Text: NIH Chemical Genomics Center [NCGC] NIH Molecular Libraries Screening Centers Network [MLSCN] MLSCN Grant: 1 X01 MH080684-01 PI Name: Dr. Ryszard Kole NCGC Assay Overview: Modulation of Alternative Splicing as Therapy Abnormal splicing is associated with a number of diseases, including cancer and genetic diseases such as cystic fibrosis, muscular dystrophy and beta-thalassemia. Alteration of disease associated splicing patterns provides a promising target for treatment. […] Mutations in the second intron of the b-globin gene at positions 654 or 705 are clinically relevant and cause mis-splicing which results in an out of frame gene product. […] EGFP-705 HeLa Cells as screen system. HeLa cell lines were stably transfected with a construct in which the EGFP (enhanced green fluorescent protein) cDNA was interrupted by the second intron of the beta-globin gene (IVS2-705). The ISV2 intron contains mutations which cause mis-splicing of EGFP and premature termination of EGFP which results in a nonfluorescent protein product. […] Expression of the transgene was driven by the CMV promoter. We concluded that a low molecular weight compound, which restored correct splicing of intron 2 would also generate functional EGFP protein, resulting in a fluorescent signal. Thus, the HeLa cells that express the EGFP-705 construct can be used for validation of splice site specificity of compounds identified in primary screening of the ISV2 654 construct.
NCGC Assay Protocol Summary: Confirmatory Screening. Freshly thawed HeLa EGFP-705 cells were seeded in 5 ul of optimem media (Invitrogen) containing 2 % fetal calf serum (Hyclone) and 1x penicillin/streptomycin (Invitrogen) at a concentration of 500 cells per well in 1536-well plates. Cells were incubated overnight at 37C in 5% CO2. The next day, cells were treated with DMSO, 500 nM antisense ISV2 654 PNA control oligo, or library compound and allowed to grow at 37C in 5% CO2 for 2 days. The PNA oligo blocked the mutation site in the intron and allowed proper (wild type) splicing to occur, resulting in full length EGFP expression and also allowed for optimization of the assay parameters. Plates were read in the Acumen Explorer (TTP Labtech) using 488 nm laser excitation and 500-520 nm emission PMT filter in a 1 x 8 uM capture mode. Fluorescnet objects ranging in size from 5 to 250 uM were measured and the total peak GFP intensity for each well was used for data analysis. Keywords: Thalassemia, beta-thalassemia, beta-globin, EGFP, ISV2 654, ISV2 705, SSO, PNA, antisense, splicing, MLSMR, MLSCN, NIH Roadmap, qHTS, NCGC

activation, inactive:
CC(=O)OCC(=O)[C@@]1(O)CCC2C3CCC4=CC(=O)CC[C@]4(C)C3C(=O)C[C@]21C (stereo not given in full) 1.2%, C=C1C([C@@]2(C)C(OC(C)=O)CC(=O)O[C@@](C)(COC(C)=O)C2CC(=O)OC)C(OC=O)C(OC(=O)C(O)C(C)CC)[C@]2(C)C(c3ccoc3)CC(=O)C12O (stereo not given in full) -0.267%, CC(=O)c1c(O)cc(O)cc1O 2% [at 38.3 µM], COc1ccc2c(=O)ccoc2c1 0.05% [at 38.3 µM], CNC(C)C1CC[C@H](N)[C@@H](OC2C(N)C[C@H](N)[C@@H](OC3OC[C@](C)(O)C(NC)[C@H]3O)C2O)O1 (stereo not given in full) 0.554%, COc1c2c(cc3occ(-c4ccc5c(c4)OCO5)c(=O)c13)OC(C)(C)C=C2 0.549% [at 38.3 µM], CC1CC2C3CC(F)C4=CC(=O)C=C[C@@]4(C)[C@@]3(F)C(O)C[C@]2(C)[C@]1(O)C(=O)COC(=O)C(C)(C)C (stereo not given in full) -0.802%, O=C(O)c1cc2ccccc2[nH]1 1.35%, COc1ccc(-c2cc(=O)c3c(OC(C)=O)cc(OC(C)=O)cc3o2)cc1 0.185%, COc1cc2c(cc1OC)C1C(=O)c3c(cc4c(c3O)C=CC(C)(C)O4)OC1CO2 (stereo not given) 0.18% [at 38.3 µM], COc1ccc2c(c1)OC/C(=C/c1ccc(OC)c(OC)c1)C2=O -0.288% [at 38.3 µM], O=C(O)C(S)[C@@H](S)C(=O)O (stereo not given in full) 2.27%, C[C@@]12CCC(OC(=O)c3ccccc3)CC1CCc1ccccc12 (stereo not given in full) 0.449% [at 38.3 µM], Nc1ncnc2c1nc(Br)n2C1OC(CO)C(O)C1O (stereo not given) -0.251% [at 38.3 µM], C=CC(C1=CC(=O)C(OC)=C(OC)C1=O)c1ccccc1 (stereo not given) 2.38% [at 38.3 µM], C=C1CCC2C(CC2(C)C)C(=O)CCC1O (stereo not given) 0.228% [at 38.3 µM], COc1ccc(-c2coc3c(OC)c(OC)cc(O)c3c2=O)cc1 4.58%, C#CCCCCCCCCCCCC(O)CC(O)COC(C)=O (stereo not given) -0.511%, CNC1CCC(c2ccc(Cl)c(Cl)c2)c2ccccc21 (stereo not given) 0.495%, CCCCCC(=O)O[C@@]1(C(C)=O)CCC2C3CCC4=CC(=O)CC[C@@]4(C)C3CC[C@]21C (stereo not given in full) 0.345%, COc1ccc(-c2cc(=O)c3ccccc3o2)cc1 -0.359% [at 38.3 µM], O=c1[nH]cnc2c1ncn2C1CC(O)C(CO)O1 (stereo not given) 0.3% [at 38.3 µM], CNCC(O)c1cccc(O)c1 (stereo not given) -1.72%, COC(=O)CC1[C@@]2(C)C[C@]34OC5(C)OC6(C7CC(=O)OC(c8ccoc8)[C@]7(C)CCC6(O5)[C@]13C)C(OC(C)=O)[C@]4(OC(C)=O)C2OC(C)=O (stereo not given in full) 0.625% [at 38.3 µM], CC1CC2C(C(O)C[C@]3(C)C2CC[C@]3(O)C(=O)CO)[C@]2(C)C=CC(=O)C=C12 (stereo not given in full) -0.711%, COc1c(CC(=O)c2cc3c(cc2O)OC(C)(C)C(O)C3)ccc2c1C=CC(C)(C)O2 (stereo not given) 0.879%, C=C1C(=O)C23C(O)C1CCC2[C@]12COC3(O)C(O)C1C(C)(C)CC[C@H]2O (stereo not given in full) 2.59%, C=C1c2cccc(O)c2C(O)=C2C(=O)[C@]3(O)C(O)=C(C(N)=O)C(=O)C(N(C)C)C3C(O)C12 (stereo not given in full) 1.47%, C[C@]12CCC3c4ccc(O)cc4CCC3C1CCC2OC(=O)CCC1CCCC1 (stereo not given in full) 0.958%, CC(=O)Oc1c(-c2ccccc2)oc2c(CC=C(C)C)c3c(c(OC(C)=O)c2c1=O)C=CC(C)(C)O3 1.12% [at 38.3 µM], CCC(=O)O[C@H]1C(O[C@@H]2C(C)[C@H](O[C@H]3C[C@@](C)(OC)C(O)C(C)O3)C(C)C(=O)OC(CC)[C@@](C)(O)C(O)[C@H](C)C(=O)C(C)C[C@]2(C)O)OC(C)CC1N(C)C (stereo not given in full) 1.01%, COc1cc(O)c(C(=O)/C=C/c2ccc(O)c(OC)c2)c(OC)c1 -0.207%, COc1ccc(-c2c(O)c3c(OC)c4c(cc3oc2=O)OC(C)(C)CC4)cc1 -0.452% [at 38.3 µM], Nc1ncnc2c1[nH]c(=O)n2C1CC(O)C(CO)O1 (stereo not given) 0.977% [at 38.3 µM], NC(C(=O)O)C(O)C(=O)O (stereo not given) 2.1% [at 38.3 µM], CC1CC2C3CCC4=CC(=O)C=C[C@@]4(C)[C@]3(F)C(O)C[C@]2(C)[C@]1(O)C(=O)COP(=O)(O)O (stereo not given in full) 0.915%, CCOC(=O)C1=C[C@@]2(CC)CCCN3CCc4c(n1c1ccccc41)C32 (stereo not given in full) 3.59%, COC(=O)c1c(C)cc(O)cc1O -0.337% [at 38.3 µM], CSCCC(N)C(=O)NC(CC(C)C)C(=O)NC(Cc1ccccc1)C(=O)O (stereo not given) 0.868% [at 38.3 µM]

outcome, inactive:
COc1cc(C2c3cc4c(cc3C(O)[C@H]3COC(=O)C23)OCO4)cc(OC)c1OC (stereo not given in full)
